A short description of experiment [1]: qHTS for Inhibitors of Plasmodium falciparum (DD2) proliferation (AID 504314).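 Note: parasite DNA measured by SYBR Green fluorescence after red cell lysis; plate controls were DMSO vehicle for no effect and artemisinin wells for full effect.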 The essentials: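 P. falciparum Dd2 is grown in erythrocytes with test compound for 72 h at 37C under 5% CO2. Growth is scored by SYBR Green I fluorescence after detergent lysis, relative to artemisinin (0.29 uM) and DMSO controls.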
Experiment [2] can be described thus: qHTS for Inhibitors of Plasmodium falciparum (CP250) proliferation (AID 504320).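 Note: plate controls were DMSO vehicle for no effect and 0.29 µM artemisinin control for full effect.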 The essentials: (§1)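 Parasite growth measured as SYBR Green DNA fluorescence (ex 485, em 535 nm) after overnight lysis following 72 h culture at 37 °C, 0.3% parasitemia, 2.5% hematocrit. Values normalized against DMSO and 0.29 uM artemisinin controls, with plate-stack correction.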
In general terms: In qHTS, concentration-response curves come from the screen itself.

The target of experiment [3] is Atrial natriuretic peptide receptor 1 (Homo sapiens) (UniProt P16066). Description: Natriuretic polypeptide receptor (hNpr1) antagonism - Pilot CMLD screen (AID 1347052; calls by dose curve;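 note: HEK293 cells with hNpr1 stimulated by hNppA peptide at 0.1 nM; cGMP level read as GloSensor luciferase luminescence after agonist stimulation; series mostly up to about 9.2 µM; % is set by controls: 0 for no effect and ±100 for the full control effect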).
Experiment [4] in a line: qHTS for Inhibitors of Plasmodium falciparum (GB4) proliferation (AID 504315). Note: nearly all actives have a fitted effect of over 50% in size. Note: potency is the fitted concentration of half-maximal effect. The essentials:
as §1

The nature of experiment [5]: qHTS for Inhibitors of Plasmodium falciparum (7G8) proliferation (AID 504316). Note: nearly all actives have a fitted effect of over 65% in size. Note: potency is the fitted concentration of half-maximal effect. The essentials:
as §1

Experiment [6] in a line: qHTS for Inhibitors of Plasmodium falciparum (HB3) proliferation (AID 504318). Note: nearly all actives have a fitted effect of over 60% in size. Note: potency is the fitted concentration of half-maximal effect. The essentials:
as §1

Each structure is given as a SMILES string. Records with an inconclusive call do not appear. Unmarked numbers belong to inactive results. The source made the active and inactive calls. Unless noted, calls come from the whole dose curve; as a rule, active = well fitted curve in the direction sought with a large enough effect; inconclusive = small, poorly fitted or top-dose-only effect, or another doubt; inactive = no such curve, though single readings can be large; an effect the other way counts as inactive or inconclusive.

Chain of Atrial natriuretic peptide receptor 1 (Homo sapiens) (P16066 whole entry, looked up): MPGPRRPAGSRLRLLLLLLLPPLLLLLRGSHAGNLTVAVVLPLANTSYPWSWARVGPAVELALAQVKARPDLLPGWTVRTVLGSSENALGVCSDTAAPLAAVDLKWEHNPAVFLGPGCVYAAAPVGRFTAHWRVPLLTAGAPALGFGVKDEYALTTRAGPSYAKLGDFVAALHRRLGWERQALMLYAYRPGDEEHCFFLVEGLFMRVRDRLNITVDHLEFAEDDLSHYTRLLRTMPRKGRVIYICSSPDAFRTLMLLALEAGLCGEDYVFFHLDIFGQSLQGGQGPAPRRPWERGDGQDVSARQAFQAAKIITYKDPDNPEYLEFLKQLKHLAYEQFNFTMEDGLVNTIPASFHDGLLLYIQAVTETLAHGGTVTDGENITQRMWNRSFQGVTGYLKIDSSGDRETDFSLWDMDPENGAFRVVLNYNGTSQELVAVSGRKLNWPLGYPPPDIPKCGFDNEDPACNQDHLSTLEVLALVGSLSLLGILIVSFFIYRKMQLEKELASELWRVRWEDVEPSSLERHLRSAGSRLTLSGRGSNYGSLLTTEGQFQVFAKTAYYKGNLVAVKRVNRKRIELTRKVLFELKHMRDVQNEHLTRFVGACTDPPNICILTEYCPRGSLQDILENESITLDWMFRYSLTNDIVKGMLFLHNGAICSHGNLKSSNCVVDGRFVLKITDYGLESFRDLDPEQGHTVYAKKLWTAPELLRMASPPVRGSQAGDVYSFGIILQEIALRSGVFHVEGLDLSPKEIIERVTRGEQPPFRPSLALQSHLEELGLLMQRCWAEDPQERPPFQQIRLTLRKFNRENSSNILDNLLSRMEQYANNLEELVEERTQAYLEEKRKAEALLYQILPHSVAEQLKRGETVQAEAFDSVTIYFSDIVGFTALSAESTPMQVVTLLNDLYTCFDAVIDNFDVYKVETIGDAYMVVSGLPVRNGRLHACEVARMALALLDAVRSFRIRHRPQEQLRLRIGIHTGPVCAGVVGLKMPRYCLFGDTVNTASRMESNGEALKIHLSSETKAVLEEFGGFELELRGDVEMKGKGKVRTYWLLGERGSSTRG

As for `O=C(NCCOc1ccccc1)O[C@@H]1C(=O)c2cc(Br)ccc2O[C@H]1c1ccc2c(c1)OCO2`, the Potency entry in experiment [1], in experiment [2] and in experiment [3] was “inactive” throughout.
Consider `CC(Nc1oc(-c2ccccc2)nc1-c1ccccc1)c1ccccc1` (stereo not given), for which the Potency result in experiment [1], in experiment [2] and in experiment [3] was “inactive” throughout.
In the case of `CCN(CC)CCCN=C1NC(c2cccc(F)c2)C(C(=O)OC)=C(C)N1Cc1ccccc1` (stereo not given), the Potency entry in experiment [4] and in experiment [3] was “inactive” throughout.
Take `C[C@@H]1C=CCCO[C@]12C(=O)N(Cc1ccccc1C(F)(F)F)c1cccc(Br)c12`: the Potency result in experiment [1], in experiment [2] and in experiment [3] was “inactive” in each case.
Regarding `C=C(C)C1CC23C(=O)[C@]4(C(=O)c5ccccc5)C[C@@]5(C)CCC(CC2C1(C)C)(C4=O)[C@@]35OC` (stereo not given in full), the Potency entry in experiment [1], in experiment [2] and in experiment [3] was “inactive” throughout.
With `C[C@H](O)CON1C(=O)c2ccccc2C1=O`, the Potency result in experiment [1], in experiment [2] and in experiment [3] was “inactive” in each case.
With `COCOc1cc(OC)ccc1C(=O)C=Cc1ccc([N+](=O)[O-])cc1`, the Potency in experiment [4] was 1690 nM (active). Further, the Potency result in experiment [3] was “inactive”.
Take `CCCCCCCC1Cc2ccccc2C(C(C(=O)OC)C(=O)OC)N1C(=O)OC` (stereo not given): the Potency result in experiment [1], in experiment [2] and in experiment [3] was “inactive” in each case.
On to `COC(=O)N[C@H](C(C(=O)OC)=C(C)NCc1ccccc1)c1ccccc1`, for which the Potency result in experiment [1], in experiment [2] and in experiment [3] was “inactive” in each case.
On to `CC(C)=CCCC(C)=CCON=C1C[C@@H](O)[C@@H](O)[C@@H]2[C@H]3C(=O)N(Cc4ccc5c(c4)OCO5)C(=O)[C@@H]3CC[C@H]12`, for which the Potency result in experiment [1], in experiment [2] and in experiment [3] was “inactive” in each case.
Consider `COCOc1c2c(c(OCOC)c3c(OCOC)cccc13)C(=NNS(=O)(=O)c1ccc(C)cc1)C1=C2CCCC1`, for which the Potency result in experiment [1], in experiment [2] and in experiment [3] was “inactive” in each case.
For `COc1ccc2c(c1)[C@@H](NC(=O)C(F)(F)F)C1CCCCC21c1ccccc1` (stereo not given in full), the Potency result in experiment [1], in experiment [2] and in experiment [3] was “inactive” throughout.
With `COC(=O)N[C@@H](c1ccccc1)C(C(=O)OC)C(=O)OC`, the Potency result in experiment [1], in experiment [2] and in experiment [3] was “inactive” throughout.
With `COc1ccc(OC[C@H]2CN3[C@H](c4ccc(Br)cc4)[C@H](C)CC[C@H]3C(=O)O2)cc1`, the Potency result in experiment [1], in experiment [2] and in experiment [3] was “inactive” throughout.
In the case of `CC12C=C(C=Cc3ccccc3)C(C)(C1)C(c1ccccc1)CC2=O` (stereo not given), the Potency entry in experiment [4] and in experiment [3] was “inactive” each time.
Take `CCCCCCCC1=Cc2ccccc2C(CC(=O)c2ccccc2)N1C(=O)OC` (stereo not given): in experiment [1], the activity, negative = inhibition is -4.11% [at 1.12 µM]. Also, the Potency entry in experiment [2] and in experiment [3] was “inactive” in each case.
With `CC1=CC[C@@H](COc2ccccc2)O[C@@]2(C1)C(=O)Nc1ccccc12`, the Potency result in experiment [1], in experiment [2] and in experiment [3] was “inactive” each time.
Take `CCCCCCCC1=Cc2ccc(F)cc2C(C(C(=O)OC)C(=O)OC)N1C(=O)OC` (stereo not given): the activity, negative = inhibition in experiment [1] was -0.0199% [at 1.12 µM]. The Potency entry in experiment [2] and in experiment [3] was “inactive” throughout.
Regarding `COC(=O)[C@@H]1CC[C@H](C)[C@@H](c2ccc(C)cc2)N1C(=O)c1ccc(C=NO[C@@H](C)c2cn([C@H](CO)Cc3ccccc3)nn2)cc1`, the Potency result in experiment [4] and in experiment [3] was “inactive” in each case.
Turning to `CC1(C)OCC([C@H](O)C2=CCCCC2=O)CO1`, the Potency entry in experiment [1], in experiment [2] and in experiment [3] was “inactive” each time.
`COc1ccc2c3c(c(=O)oc2c1)[C@H]1O[C@](c2ccsc2)(Cc2ccccc21)O3`: in experiment [4], the Potency is 1690 nM (active). Moreover, the Potency entry in experiment [3] was “inactive”.
For `CC(C)=CCCC(C)=CCN1C(=O)[C@]2(OCCC=C[C@H]2C)c2ccccc21`, the Potency entry in experiment [1], in experiment [2] and in experiment [3] was “inactive” in each case.
`C[C@@H]1CC[C@H]2C(=O)N(Cc3cccc([N+](=O)[O-])c3)C[C@H](O)CN2[C@@H]1c1cccc(Br)c1`: the Potency result in experiment [4] and in experiment [3] was “inactive” each time.
Consider `CCCCCCCC1=Cc2ccccc2C(C(C(=O)OC)C(=O)OC)N1C(=O)OC` (stereo not given), for which the Potency result in experiment [1], in experiment [2] and in experiment [3] was “inactive” each time.
Turning to `CC(C)=CCCC(C)=CCN1C(=O)[C@@]2(C[C@@H](C)C[C@@H](C)O2)c2ccccc21`, the Potency entry in experiment [1], in experiment [2] and in experiment [3] was “inactive” in each case.
Regarding `C[C@@H]1CC[C@H]2C(=O)O[C@H](COc3ccc(C(C)(C)C)cc3)CN2[C@@H]1c1ccc(Br)cc1`, the Potency result in experiment [4], in experiment [5], in experiment [6] and in experiment [3] was “inactive” each time.
For the compound `O=S(=O)(CCc1ccccc1)c1nnnn1C1CCCCC1`, the Potency result in experiment [4] and in experiment [3] was “inactive” in each case.
Consider `CC(C)(C)Nc1oc(-c2ccccc2)nc1-c1ccc(C(F)(F)F)cc1`, for which the Potency entry in experiment [4], in experiment [5], in experiment [6] and in experiment [3] was “inactive” each time.
Regarding `C=CCN=C1NC(CCc2ccccc2)C(C(=O)OC)=C(C)N1CC` (stereo not given), the Potency result in experiment [4], in experiment [5], in experiment [6] and in experiment [3] was “inactive” each time.
For the compound `CCN1C(=NCc2cc(OC)c(OC)c(OC)c2)N[C@@H](c2ccccc2)[C@H](C(=O)OC)[C@H]1C`, the Potency result in experiment [4], in experiment [5], in experiment [6], in experiment [2] and in experiment [3] was “inactive” throughout.
In the case of `COC(=O)[C@H]1O[C@@H](c2cc(OC)c(C)c(OC)c2OCc2ccccc2)[C@H](C)[C@@H]2O[C@]12C`, the Potency in experiment [4] is 2130 nM (active). Further, the Potency entry in experiment [3] was “inactive”.
`CCc1cc2c(nc1CC)CCN(CCC(C)=NOC[C@@H](O)[C@H]1O[C@@H]3OC(C)(C)O[C@H]3[C@@H]1O)C2`: the Potency result in experiment [4] and in experiment [3] was “inactive” in each case. The Potency in experiment [5] was 1690 nM (active).
As to `COc1ccc([C@]23Cc4c(ccc5ccccc45)[C@H](O2)c2c(cc(-c4ccccc4)oc2=O)O3)cc1`, the Potency entry in experiment [4], in experiment [5], in experiment [6], in experiment [2] and in experiment [3] was “inactive” throughout.
On to `COc1cccc([C@@H]2Oc3ccc(Br)cc3C[C@@H]2OC(=O)N[S+](=O)([O-])c2ccc(C)cc2)c1`, for which the Potency result in experiment [4], in experiment [5], in experiment [6] and in experiment [3] was “inactive” each time.
Consider `CCN1C(=NCc2cccc(C(F)(F)F)c2)NC(c2cccs2)C(C(=O)OC)=C1C` (stereo not given), for which the Potency entry in experiment [4], in experiment [5], in experiment [6], in experiment [2] and in experiment [3] was “inactive” each time.
With `CCCNC(=O)OC[C@H]1O[C@H](CCON=C(C)CCN2CCCc3nc(C)c(C)cc32)C=C[C@H]1Oc1ccc(OC)cc1`, the figures for the Potency in experiment [4], in experiment [5] and in experiment [6] were 1900 nM (active), 1350 nM (active) and 1690 nM (active), respectively. Besides, the Potency result in experiment [3] is “inactive”.
Turning to `N#CCCCSc1nnnn1-c1cc(C(F)(F)F)cc(C(F)(F)F)c1`, the Potency entry in experiment [4], in experiment [5] and in experiment [3] was “inactive” each time.
With `COc1ccc([C@]23Cc4ccccc4[C@H](O2)c2c(c4ccc(OC)cc4oc2=O)O3)cc1`, the figures for the Potency in experiment [4] and in experiment [5] were 1900 nM (active) and 1690 nM (active), respectively. Also, the Potency entry in experiment [3] is “inactive”.
On the same counts, the results for `CC(C)(C)OC(=O)N1CCC[C@@H]1C(O)(c1ccccc1)c1ccccc1` are “inactive”, “inactive” and “inactive”.

Source of the values: PubChem BioAssay (NCATS).
